Assay outcomes deposited in PubChem BioAssay by Fisher Drug Discovery Resource Center.
The sample as a whole holds a higher share of hits than the screen did.
mcGAS MS inh: inhibitors of mouse cGAS. Q8C6L5. recombinant mouse cGAS, cGAMP by RapidFire MS. inhibition, % at 12.5 µM. hit rate 0.18% among 130,000. AID 1259397;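 active = inhibition of cGAS enzyme activity at or above 60%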;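 note: enzyme stimulated by 45 bp dsDNA with ATP and GTP substrates; cGAMP share of summed cGAMP plus half ATP and half GTP signals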
* hit, by the source's call; ! = not active in a repeat.

Results for Fc1cccc(F)c1C=NNc1ccc(C(F)(F)F)cn1 ?
mcGAS MS inh: -15

What do the screens show for `CC(=O)c1cc(CC(=O)NCc2ccco2)cs1`?
mcGAS MS inh: -9

How did CC(=O)c1c(C)[nH]c(C(=O)NC(C)c2ccc3ccccc3c2)c1C (stereo not drawn) do in these assays?
mcGAS MS inh: -13

How did CC(C)c1nc(NC(=O)c2cn(Cc3cccs3)nn2)n[nH]1 do in these assays?
mcGAS MS inh: -5

What do the screens show for `CSC1(CNC(=O)N2CCCC2c2cccs2)CCOCC1` (stereo not drawn)?
mcGAS MS inh: 14

How did NC(=O)C1CCCN1S(=O)(=O)c1cc(Cl)cc(Cl)c1 (stereo not drawn) do in these assays?
mcGAS MS inh: -2

What do the screens show for `CSC1(CNc2ccc(Br)cn2)CCOCC1`?
mcGAS MS inh: 71*

What do the screens show for `COc1ccc(-c2ccc(NC(=O)C3CC3)nc2)c2cccnc12`?
mcGAS MS inh: -14

What do the screens show for `CC(=O)c1ccc(C(=O)NC(c2ccncc2)c2ccccc2C)s1` (stereo not drawn)?
mcGAS MS inh: -23

How did CC(C#N)CN(C)C(=O)c1cc(S(=O)(=O)N2CCSCC2)c[nH]1 (stereo not drawn) do in these assays?
mcGAS MS inh: -6

What do the screens show for `O=c1c(O)c(-c2cc(O)c(O)c(O)c2)oc2cc(O)cc(O)c12`?
mcGAS MS inh: 94*

Results for COCCNC(=O)c1cc(N2CCCN(C)CC2)ccn1 ?
mcGAS MS inh: -16
